According to PubChem BioAssay AID1508600 (Functional Genomics Laboratory (NCATS/FGL), 2020):
Out of some 53,000 sequences screened, about 3,700 (7%) were called active. This is one part of a sample in which actives are shown more often than they occur.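 Rule for the calls: active = gene knockdowns whose robust z-score for IL-1 alpha signal is at least 2 or at most -2, so actives lie on both sides; inactive = the rest.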

Assay: Components of the Cytosolic LPS Sensing Pathway: Gene Identification via Genome-wide siRNA Screen;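 note: robust z of the log signal after scaling to non-targeting control siRNA wells of the plate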
Conditions: RAW264.7 macrophages, IL-1a HTRF, actives lie on both sides, screened at 100 nM (by protocol), cells primed 5 h with Pam3CSK4 first
Outline: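 IL-1a HTRF of supernatants after 24 hour LipidA transfection of Pam3CSK4-primed (5 hours) RAW264.7 cells, 48h post-siRNA transfection (100 nM). Scores: percent of plate negative-control median, then log-based robust z-score.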

z-score, active:
GGUCAUCCUCAAGAUGAAGTT against Zfp819 -2.82
GGCCGGUUAGCUAAUCAGATT against Armc10 2.03
CCUAUCUUCCUGAAUACAUTT against Aqp7 2.71
GCACGGAGCCAAAUAAUCUTT against Rpl28 2.07
GCGAUUCAGAGACCUAUGGTT against Aven -2.22
GGGAUGCAUCAAAAUACAATT against Pdk3 4.82
GGGACUGGACCCAUACAAUTT against Cox5b 4.27
CGGGACAUUCGUGAUCUUATT against Tmem114 -2.38
GAAUCAGCUGUUCUCUCACTT against Tm2d3 2.25
GCACAAUAAAGCUUGUUGCTT against Trmt2a -2.26
GGGUAACACCUCAAGUUCATT against Rhag 2.33
GGUCAUCCUUCUAUUCUCUTT against Olfr648 -2.01
GCUGGAAUACGUUGAUAUATT against Kcnab3 3.68
GGUGUUCUUGAGCUGUGAGTT against Igfbp7 -2.32
GGAGCUGUCCAGGUUUAUUTT against Psmd6 -2.72
GGCAUUUCAUGUAGCUAAATT against Spata18 2.04
CCACCUUCCUAUGUUUGUATT against Ebf2 3.73
GCAUUGUCGUGUCUUCUCUTT against Tti1 -2.13
GCACUGGAAUGUCAUCUCGTT against Casp3 2.9
GGUCUUGGAGUUGCUAAUUTT against Med4 2.63
CGAUGUUGAGGGAUUAUCUTT against Tstd2 -2.25
GGUUGUAUGUUGUGUGUUUTT against Cyrib 2.36

z-score, inactive:
GGACUUCAUGGGUCGCUUUTT against Gstm2 -0.185
GCGAUCCUCUCUACUUAACTT against Eno4 -1.49
GGUGCUUUCUGGAUGAAGATT against Akirin1 -0.282
GCGUAGAAGACACUUAUAGTT against Zc3h14 1.47
GGAUCACCAGACCUUUUUCTT against St7l -1.94
GCAGGUUCACAAUGGAUUATT against Lrrc25 0.108
GGAAAUGUUUCUGUUCAUUTT against Nipsnap3b 0.295
GGUCAUUGGCACCAACAAGTT against Tgfbi -0.722
GGACGUGUUUUACAAAUACTT against Srsf1 -0.979
GGAUUUCGAGAAAAUCAACTT against Kctd4 -0.225
CCAUGAGUAUCAAGUCAAUTT against Septin9 1.14
GGAAACCUGUUUGAUUUUGTT against Aasdhppt 0.798
CGUUUGAUACCAAAGAUUUTT against Onecut3 -1.12
GGCCUGCUUCAAACAGUUUTT against Slc1a6 0.648
GCUGGAAUGCAAGGGCUUCTT against Gchfr 1.45
GGCUUUUAGCUACCUUGUGTT against AW209491 -0.704
GCAAUAGUGAGCACGCCAGTT against Col18a1 0.307
GGUGUCUCUGAAUGAUGGCTT against 1810009J06Rik 0.499
GGCGUGUCUGUAAAAUCUUTT against Exo5 0.656
CCUCAUCCUUAGUUGUUUUTT against Ift88 -0.15
GGAAUUGGUCUAUAUGCGUTT against Il2ra -1.02
GUAUGCUAGCAUGAUCAACTT against Ndufa3 1.05
GCUGUCCAAGUACGAGACATT against Atoh7 0.0721
GGUACAGUGCAUCGACAUGTT against Eng 0.879
GGUUAUGCCUUCAGUGAAGTT against Prep -0.14
GGACCGUCUGUCCUUUGUCTT against Nectin2 0.618
GGUGUGAGUGUCGGAAUCUTT against Islr2 0.138
GGAACCUAUUGCUGUUUUATT against Map2k3 -0.756
GGCAGCUGCUGACUUGAUGTT against Gng2 0.133
CGAAUGACCUCGAUAGCUGTT against Gm5082 0.195
GGCUCAGCUCAUGAACGACTT against Acvr2b -0.00307
GGGCAAAACACUGUCUUUCTT against Tlr5 1.87
CCUUAAGGAACUAGGAUUCTT against Lgr5 1.05
GGCUUAUACGCUCCAUAUUTT against Gykl1 -0.214
CCCGAAAGACAUGUAUUCGTT against Mrps18b -0.38
GGAAAAGAGAAGAAGGCACTT against Taf6 0.654
GGCAGAUUCUAAAUAUAGCTT against Itga9 -0.52
CGGAAUGAUUCUGACUAAUTT against Mmp7 0.546
CCGUGAAAAUCAGUAAUUATT against Cacybp -0.546
CCUUACCAAUGUUCAUUUATT against Skint7 -0.32
GAUAUCACGGUCAUCUGUCTT against Pde6h -0.19
CCAGACACAUAGGACAAAATT against Slco3a1 -0.00454
GCAUCAUCGUGGGAAACCUTT against Olfr1284 0.331
GGUAGAGAAUUGAAACCUATT against Klhdc10 -0.776
GGUUCAGCUUUUCAUCAGUTT against Cops3 1.37
GCAGGAGAACUUUUUUAGUTT against Hus1 -1.01
GGUACUUCAUCGAUUCAGCTT against Zfp593 -0.561
GGCAGACUCUGCCUACUUATT against Utf1 1.01
GGUUUUACCGAUGAUGCAUTT against Pcdhb20 -0.624
GGAAGGAGAAAGAGUAUGATT against Mnt 0.525
CCUGUCGUUUAACCCUGUCTT against Fis1 -0.96
GGAGGUGAAGCUUCGAAUGTT against Slc25a10 0.052
GGUCAGGUAGGGAUAUACATT against Dele1 -1.59
GGGCUUAAGCUUUGAGGGUTT against Foxs1 0.213
GGCCAUUUACAAGAUGGUUTT against Hpca -0.619
GAGCAGAGGAUUGAUGCACTT against Nlrp4g 0.918
GGGAAUGCACUACAACUACTT against Chpf 1.16
GGUUUCAUUUGGAUUUGCATT against Glyr1 0.491
GGACCUCCCACAGUGUUAUTT against Enpp2 -0.574
GGAAAAACUGUGCAAAUAATT against Krt75 1.26
GCAUGUGAAAUCUAGAUCATT against Cks1b -0.0851
GAUGUACGAGAGCUUAGCATT against Uqcc2 -1.14
GCCAAGAAAGAUCAUUGACTT against Far2 -0.703
GCAUGUGACUCCAUAUAAATT against Cldn15 -0.117
GGUAUAUUGCCAUAUGUAATT against Olfr731 -0.174
CCAGGAUUGAUUUAGAAAATT against BC107364 1.29
CCAGCCAGACUGAAAAAGCTT against Stmnd1 -0.652
GCAGAUUGCUCAGAUUACCTT against Brip1 0.407
CGAUCGAUAAAUGUAAUGATT against Heatr5a -0.0662
GGACAAUGUUGAAUCCUGUTT against Rrp15 -0.155
GGUAUUGUGGCCAGUAUUUTT against Ptdss2 0.185
GGACAACGAUAGCUAACCUTT against Tmem63a 0.453
CCUCAUUGUUUUAUACCCUTT against Olfr1140 0.309
GGCUAGGUAAUCACUGGGUTT against Fate1 0.987
GGGAGAUAAAAAGUUAAGGTT against Bclaf1 1.38
CCGAGGACUAUUUGAAACGTT against Mrtfa -1.46
GGAAACCUAUGUCUCAAGATT against Mrps36 -0.332
GCAUACAACUGUUCAUAGATT against Nsrp1 -0.476
GGCCUCAAACUGAAUAUUATT against Serpina7 0.472
GAUCAUCGGCAUUUUGAACTT against Il4 -0.527
CGCUCAUUUAGACAUAGAGTT against Ass1 0.686
GGCUUUCGGUUAUGACCAATT against Alas2 -0.385
GGCGACAGCUAAGUGUUGGTT against Gprc5a -0.0528
GAAGUCCUGGGACUUUAUGTT against Nudt14 0.208
CCAGGAUCAUUCUUCUGAATT against Chrna7 -0.563
CCACAGGGACAACAAACUATT against Arid3b 0.0513
